This note sets out measurements from PubChem BioAssay AID504332 (National Center for Advancing Translational Sciences (NCATS), 2011).

Each structure is given as a SMILES string. Hit rate of the full screen: of about 350,000 compounds, about 31,000 (8.9%) were called active. Roughly 15% stayed inconclusive and do not appear here. Shown is part of a subset that was picked to be rich in actives. Values without a mark were called inactive. The call rests on the fitted dose curve; in most records, active means well fitted inhibition curve with a large enough effect; inconclusive means small, poorly fitted or top-dose-only effect; inactive means no such curve, though single readings can be large or run the other way.
On the % scale 0 is the no-effect control and ±100 the full control effect; potency means the concentration at half of the fitted maximal effect.

In the experiment the target is Histone-lysine N-methyltransferase EHMT2 (Homo sapiens) (UniProt Q96KQ7). The experiment in a line: qHTS Assay for Inhibitors of Histone Lysine Methyltransferase G9a. Further: nearly all actives have a fitted effect of over 75% in size. Particulars: G9a H3K9 monomethylation, AlphaScreen, 2 h; series mostly up to 59 µM; activity, negative = inhibition: at the top concentration. In short, it runs like this: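 Enzyme 20 nM + cpd, 15 min RT; add b-H3K9 pep 500 nM / SAM 20 uM; 2 h RT; anti-H3K9me1 Ab 0.5 ug/mL + SA donor / anti-rabbit acceptor beads 20 ug/mL each, 10 min; AlphaScreen read.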
Histone-lysine N-methyltransferase EHMT2 (Homo sapiens), sequence (Q96KQ7 913-1193 limits assumed): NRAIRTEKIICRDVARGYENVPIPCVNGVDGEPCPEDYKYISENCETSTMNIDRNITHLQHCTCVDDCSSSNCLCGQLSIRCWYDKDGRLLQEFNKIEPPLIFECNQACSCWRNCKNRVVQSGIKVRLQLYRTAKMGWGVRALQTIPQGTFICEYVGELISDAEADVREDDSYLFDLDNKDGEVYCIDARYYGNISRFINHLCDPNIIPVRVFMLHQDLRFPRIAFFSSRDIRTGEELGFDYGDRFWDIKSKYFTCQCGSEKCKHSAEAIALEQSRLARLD
Background: In qHTS, concentration-response curves come from the screen itself.
Consider `O=C(COC(=O)Cc1ccccc1F)NCCc1ccccc1`, for which the activity, negative = inhibition was -6.48% [at 2.33 µM]. On to `O=C(CN1C(=O)NC2(CCCCC2)C1=O)N1CCN(C(=O)c2cccs2)CC1`, for which the “activity, negative = inhibition” value was -17% [at 2.33 µM]. Take `O=C(NCCCc1ccccc1)C(=O)c1c[nH]c2ccccc12`: the “activity, negative = inhibition” value was 72.9% [at 102 µM].

Consider `O=C(CN1CCCCCC1)Nc1ccc(Br)cc1Br`, for which the activity, negative = inhibition was 105% [at 102 µM].

With `CC(C)OCCCNc1nc2c(c(=O)n(Cc3ccccc3F)c(=O)n2C)n1C`, the Potency was 22.4 µM (active).

Take `CCOC(=O)c1sc(NC(=O)CSc2nnc(-c3ccco3)o2)c(C(=O)OCC)c1C`: the “activity, negative = inhibition” value is -13.7%. Take `Cc1nn2c3ccccc3nc2n(C)c1=O`: the “activity, negative = inhibition” value is 19.5%.

As to `CN1C(C(=O)NCc2ccco2)CC2Cn3c(nc4ccccc43)C21` (centres undefined), the activity, negative = inhibition was 16.2% [at 2.33 µM].

`C/C(=N\NC(=O)c1ccccc1F)c1ccccn1`: the “activity, negative = inhibition” value is 36.1% [at 102 µM]. With `CN(CC(=O)Nc1ccc(F)cc1)C(=O)c1ccc(-c2ccc(Cl)cc2)o1`, the Potency is 79.4 µM (active). As for `O=C(Nc1ccccc1F)c1ccc2c(c1)OCO2`, the “activity, negative = inhibition” value was -7.42% [at 0.501 µM]. Regarding `CCCN(CCC)c1nc2c(C)cccn2c(=O)c1/C=C1/SC(=S)N(Cc2ccco2)C1=O`, the Potency was 39.8 µM (active). For `COC(=O)c1sc2ncccc2c1OCc1ccc(Cl)cc1Cl`, the “activity, negative = inhibition” value was 15.5%.

For the compound `CCOc1cc(C(=S)N2CCOCC2)ccc1O`, the Potency is 4.47 µM (active). On to `COc1ccccc1NS(=O)(=O)c1ccc(C(=O)N2CCN(c3ccccc3O)CC2)cc1`, for which the Potency is 44.7 µM (active).

As to `CCOc1ccc(CCNC(=O)c2cc3c(=O)n(C)c4ccccc4c3n2C)cc1`, the “activity, negative = inhibition” value is 8.2%.

For `COc1ccc(C(=O)N2CCN(c3ccc(C(C)=O)cc3F)CC2)cc1S(=O)(=O)NC1CC1`, the “activity, negative = inhibition” value was 15.5% [at 2.33 µM]. `CNC(=S)N1N=C(c2ccccc2)CC1c1ccc(Br)cc1` (centres undefined): the “activity, negative = inhibition” value was -5.86% [at 102 µM].

Consider `O=C(O[C@H]1[C@H](Cc2ccccc2)NS(=O)(=O)[C@H]2C[C@@H]3C=C[C@]12O3)c1ccc([N+](=O)[O-])cc1`, for which the “activity, negative = inhibition” value is -6.93% [at 2.33 µM].

Regarding `COc1ccc(CCNC(=O)c2c3c(nc4ccccc24)C(=O)N(C2CCCCC2)C3)cc1OC`, the “activity, negative = inhibition” value was 9.2%.

As to `O=C(O)c1ccccc1C(=O)NC1=NN(c2ccccc2)CC1`, the Potency is 39.8 µM (active). Take `O=C1CC(c2nnc(Cc3ccc(Cl)cc3)o2)CN1c1ccccc1` (centres undefined): the “activity, negative = inhibition” value is -40.5%. `COc1cccc(CNC(=O)CN2C(=O)NC(Cc3ccccc3)(c3ccccc3)C2=O)c1` (centres undefined): the “activity, negative = inhibition” value is -1.58% [at 12.7 µM]. Turning to `COc1ccc(NC(=O)C2=CC(c3ccc(OC)c(OC)c3)=NS(=O)(=O)N2C)cc1`, the “activity, negative = inhibition” value was -137% [at 102 µM]. As for `C=CCOc1ccccc1/C=N/NC(=O)Cc1ccccc1`, the activity, negative = inhibition was -1.48% [at 0.501 µM].

On to `COC(=O)Cc1ccc(OC(=O)C2CCN(S(=O)(=O)c3ccc(OC)c(OC)c3)CC2)cc1`, for which the “activity, negative = inhibition” value was 13.8% [at 12.7 µM]. With `CCOCCCn1c(SCC(=O)Nc2ccc(CC)cc2)nc2ccccc2c1=O`, the “activity, negative = inhibition” value was 12.2%. On to `O=C(CSCc1c(Cl)cccc1Cl)NN1C(=O)c2ccccc2C1=O`, for which the activity, negative = inhibition is -11.1% [at 2.33 µM]. Turning to `COc1ccccc1C(=O)NC(CCSC)C(=O)N1CCN(C/C=C/c2ccccc2)CC1` (centres undefined), the Potency was 56.2 µM (active). For `CCOc1ccc(/C=N\NC(=O)c2c(C)nc3cc(C)ccn23)cc1`, the activity, negative = inhibition is 18% [at 0.501 µM]. For the compound `Cc1cc(OCC(=O)NCC2(N(C)C)CCCCC2)cc(C)c1Cl`, the “activity, negative = inhibition” value is -5.48%.

Take `Cc1ccc(-n2ncc3c(=O)n(Cc4cccc(C(F)(F)F)c4)cnc32)cc1C`: the “activity, negative = inhibition” value was 4.7%. `CCOC(=O)c1c(-c2ccc(OC)cc2)oc2ccc(OCc3ccc(C(=O)OC)cc3)cc12`: the “activity, negative = inhibition” value is 58.2%.

For `CCN(C(=O)COc1ccc(C(=O)c2ccccc2)cc1)c1ccccc1`, the “activity, negative = inhibition” value is -6.14%. Take `Cc1ccc(Nc2nc(CSc3nnc(-c4ccncc4)n3-c3ccccc3C)cs2)cc1`: the Potency was 44.7 µM (active).

For the compound `CCOc1ccc(S(=O)(=O)N2CCC(C(=O)OCc3ccc(OC)cc3)CC2)cc1`, the Potency result is “inactive”. Take `CCOc1ccccc1NC(=O)Cn1ncc2ccc([N+](=O)[O-])cc21`: the “activity, negative = inhibition” value is -50.6% [at 102 µM]. On to `Cc1ccc2[nH]c3c(=O)n(CC(=O)NC(C)C)ncc3c2c1`, for which the “activity, negative = inhibition” value was -25.7%.

Turning to `Cn1c(-c2sccc2OCc2cccc(C(F)(F)F)c2)n[nH]c1=S`, the Potency was 4.47 µM (active). Turning to `COc1ccc(-c2cc(-c3ccc(F)cc3)nc3c2COc2ccccc2-3)cc1`, the “activity, negative = inhibition” value was 21.3%.

On to `CCN1CCN(CCCNC(=O)c2cnn(-c3ccc(C)cc3C)c2C2CCN(C(=O)OC(C)(C)C)CC2)CC1`, for which the “activity, negative = inhibition” value is 8.42%. On to `CCOc1ccc(C(C)=O)cc1COC(=O)CN1C(=O)NC2(CCCC2)C1=O`, for which the Potency was 56.2 µM (active).

In the case of `CCc1ccc(NC(=O)CN2CCSc3ccc(S(=O)(=O)N4CCCC4)cc32)cc1`, the “activity, negative = inhibition” value is -29.8%. For `Cc1cc2n(n1)C(c1cc(C(C)(C)C)c(O)cc1O)Nc1ccccc1-2` (centres undefined), the “activity, negative = inhibition” value was -4.03%. In the case of `Oc1c(CN2CCCC2)cc(COCc2ccccc2)c2cccnc12`, the activity, negative = inhibition is -18% [at 12.7 µM]. For `COc1ccc(C2/C(=C(/O)c3ccccc3)C(=O)C(=O)N2C)c(OC)c1` (centres undefined), the “activity, negative = inhibition” value was -3.6% [at 0.501 µM]. As to `C=Cc1ccc(Cn2c(C(=O)OC)cc3sc(C)cc32)cc1`, the “activity, negative = inhibition” value is 62.5%. As to `CC1CN(C(=O)CN2C(=O)NC(C)(c3ccccc3)C2=O)CC(C)O1` (centres undefined), the “activity, negative = inhibition” value was 5.65% [at 2.33 µM]. As for `Cc1ccccc1-c1nnc(SCC(=O)NCc2ccc3c(c2)OCO3)n1C`, the “activity, negative = inhibition” value is -10.1% [at 12.7 µM].
